Data: the supplement of paper PMC6089552
The campaign covered roughly 3,200 compounds. About 300 (9.4%) showed activity. What follows is part of a selection rich in actives, with near analogues and random picks from the rest.

Tested on: A673/TR/shEF
Test: cell viability (LOESS-normalised, relative to median of negative controls) (log2 ratio); higher = more viable cells (less compound effect), active = hit call of the paper (over 3 MAD below the median)
Conditions: treatment time: 72 h
How it was run: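 A673/TR/shEF Ewing sarcoma cells (1,500 per well, 384-well plates) were grown with or without doxycycline to induce EWS-FLI1 shRNA knockdown, starting 24 h before compounds. Library compounds at two or more concentrations, with DMSO controls, were added for three days. Cell viability was read by CellTiter-Glo luminescence on an Envision reader, then LOESS-corrected per plate, divided by the median of negative controls and log2-transformed. Hits were wells at least three median absolute deviations from the median of all screened wells.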

[1] = 0.25 µM, library screen: screen1, EWS-FLI1 expression: high (no doxycycline)
[2] = 0.25 µM, library screen: screen1, EWS-FLI1 expression: low (doxycycline-induced shRNA knockdown)
[3] = 2.5 µM, library screen: screen1, EWS-FLI1 expression: high (no doxycycline)
[4] = 2.5 µM, library screen: screen1, EWS-FLI1 expression: low (doxycycline-induced shRNA knockdown)
[5] = 0.25 µM, library screen: screen2, EWS-FLI1 expression: high (no doxycycline)
[6] = 0.25 µM, library screen: screen2, EWS-FLI1 expression: low (doxycycline-induced shRNA knockdown)
[7] = 2.5 µM, library screen: screen2, EWS-FLI1 expression: high (no doxycycline)
[8] = 2.5 µM, library screen: screen2, EWS-FLI1 expression: low (doxycycline-induced shRNA knockdown)

Measured: cell viability (log2)

O=C(O)CNCP(=O)(O)O
inactive: [1] 0.0875 | [2] 0.0822 | [3] 0.124 | [4] 0.106

NCC(O)c1cc(O)c(O)cc1F (centres undefined)
inactive: [5] 0.233 | [6] 0.183 | [7] 0.0966 | [8] 0.0732

CC(=O)Oc1ccc(Cl)c2cccnc12
inactive: [1] 0.106 | [2] 0.136 | [3] 0.0698 | [4] 0.0992

CNc1ccccc1C(=O)O
inactive: [1] 0.0696 | [2] 0.0258 | [3] 0.131 | [4] 0.00755

CCCCOC(=O)c1ccccc1C(=O)OCCCC
inactive: [1] 0.118 | [2] 0.0394 | [3] 0.0831 | [4] -0.283

C[CH2][Hg][S]c1ccccc1C(=O)O
active: [1] -0.15 | [3] -3.6 | [4] -2.98
inactive: [2] -0.123

CC(=O)C1=C(O)[C@@H]2[C@H]3c4c[nH]c5cccc(c45)C[C@H]3C(C)(C)N2C1=O
inactive: [1] 0.0498 | [2] 0.042 | [3] 0.0855 | [4] 0.00492

COc1cc2c(c(OC)c1OC)-c1ccc(OC)c(=O)cc1[C@@H](NC(C)=O)CC2
inactive: 0.025 µM, library screen: screen2, EWS-FLI1 expression: high (no doxycycline) 0.127 | 0.025 µM, library screen: screen2, EWS-FLI1 expression: low (doxycycline-induced shRNA knockdown) 0.0363
active: [1] -4.23 | [2] -0.935 | [5] -3.33 | [6] -0.503 | [3] -4.18 | [4] -0.869 | [7] -3.21 | [8] -0.472 | 25 µM, library screen: screen2, EWS-FLI1 expression: high (no doxycycline) -3.45 | 25 µM, library screen: screen2, EWS-FLI1 expression: low (doxycycline-induced shRNA knockdown) -0.515

COc1cc2c(c(OC)c1OC)-c1ccc(O)c(=O)cc1C(NC(C)=O)CC2 (centres undefined)
active: [3] -1.1 | [4] -0.493
inactive: [1] 0.0964 | [2] 0.0193

COc1cc2c(cc1OC)C(=O)c1ccc(OC)c(OC)c1OCC(=O)C2
inactive: [1] 0.0297 | [2] 0.0329 | [3] 0.104 | [4] 0.0978

COc1ccc2c(c1O)-c1c(OC)c(OC)cc3c1[C@H](C2)N(C)CC3
inactive: [1] -0.01 | [2] -0.0109 | [3] 0.111 | [4] 0.131

C=C(C)c1cc2cc(C(C)=O)c(O)cc2o1
inactive: [1] 0.113 | [2] 0.098 | [3] 0.0228 | [4] 0.00912

OCC(O)Cc1ccc2c(c1)OCO2 (centres undefined)
inactive: [1] 0.0615 | [2] 0.039 | [3] 0.0501 | [4] 0.111

CC1(C)C(=O)[C@@H]2O[C@@H]2[C@@]2(C)C1C[C@@H](O)[C@]1(C)C2CC[C@@]2(C)[C@H](c3ccoc3)OC(=O)C3OC321 (some centres undefined)
inactive: [1] 0.0599 | [2] 0.093 | [3] 0.0793 | [4] 0.18
